Screens from PubChem BioAssay.
Shown are actives, neighbours in structure and some others; about 3.5% of the full set was active somewhere.
GPR151 activ = activators of human GPR151, primary screen, cell-based, PathHunter beta-arrestin, luminescence; AID 1508602, 2020; PathHunter beta-arrestin GPR151 cells; 650,000 compounds, 1% hits; G-protein coupled receptor 151 (Homo sapiens), Q8TDV0; activation, % at 11.2 µM; in the data active = activation above about 4.9%;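 also: 0% = median of compound wells and 100% = cells with positive control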
TEAD-YAP block = TEAD-YAP interaction inhibition, primary screen, TEAD-YAP interaction inhibitor project, luminescence, HEK-TIYL cells; TEAD-Gal4/YAP UAS-luciferase luminescence; inhibition, % at 9.12 µM; 640,000 compounds, 1.4% hits; AID 1259422, 2018; in the data active = inhibition above about 32%;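 also: 0% = median of test compound wells and 100% = reference inhibitor wells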
FBW7 activator = FBW7 E3 ligase activators, primary screen, biochemical, AlphaScreen, human; F-box/WD repeat-containing protein 7 (Homo sapiens), Q969H0; AlphaScreen FBW7–phospho-cyclin E peptide binding, activator screen; normalized activity (activation), % at 26.1 µM; 650,000 compounds, 0.13% hits; in the data active = normalized activity above about 1.9%;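 also: purified mutant Fbw7 with reduced substrate affinity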
MITF inh = MITF inhibitors, primary screen, biochemical, AlphaScreen, human; 650,000 compounds, 0.91% hits; AID 1259374, 2018; inhibition, % at 2.6 µM; AlphaScreen MITF homodimerization, bead proximity signal; in the data active = inhibition above about 50%;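 also: 0% = vehicle wells with protein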
GPR151 conf act = GPR151 activators, triplicate retest, confirmation, cell-based, PathHunter beta-arrestin, luminescence | shares compounds with GPR151 activ | GPR151 PathHunter beta-arrestin cells, 90 min; % of EA-reagent control over plate median | 6,700 tested, under 10 active | activation, % at 11.2 µM;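 active = mean percent activation across replicates above the confirmation screen cutoff of 4.91%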
GPR119 counter = GPR119 activators in beta-arrestin cells, counter-screen for GPR151 activator project, cell-based, PathHunter beta-arrestin, luminescence, triplicate; shares compounds with GPR151 activ; 90 min; 0 = compound-well median, 100 = enzyme-acceptor control; activation, % at 11.2 µM; 6,700 compounds, 0.3% hits; AID 1508611, 2020;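 active = mean percent activation in the counterscreen above 29.09%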;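 also: counterscreen on off-target GPR119 to flag nonselective hits from the GPR151 activator screen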
Target sequence (Q8TDV5 whole entry, looked up): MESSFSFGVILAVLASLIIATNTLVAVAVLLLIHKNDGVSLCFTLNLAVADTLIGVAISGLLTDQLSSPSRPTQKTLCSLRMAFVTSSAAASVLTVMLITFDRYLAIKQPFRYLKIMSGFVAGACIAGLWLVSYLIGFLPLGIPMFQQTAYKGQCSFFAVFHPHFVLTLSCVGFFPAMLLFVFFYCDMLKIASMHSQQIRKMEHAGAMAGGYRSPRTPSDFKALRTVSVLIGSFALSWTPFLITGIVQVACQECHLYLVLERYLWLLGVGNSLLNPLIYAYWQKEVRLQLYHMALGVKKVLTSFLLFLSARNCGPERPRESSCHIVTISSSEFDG
* marks the source's active call; other numbers are inactive results; . = no result shown; ! = a repeat was not active.

SMILES	GPR151 activ	TEAD-YAP block	FBW7 activator	MITF inh	GPR151 conf act	GPR119 counter
CN1CCN(C(=O)CS(=O)(=O)c2ccc([N+](=O)[O-])cc2[N+](=O)[O-])CC1	1.8	0.9	0.1	-23.7	.	.
CC(=O)COc1ccc2c(oc(=O)c3ccccc32)c1C	7.0*	-75.2	-0.1	-8.0	0.4	12.9
CC(=O)c1ccc(NC(=O)Cc2ccc(Cl)c(Cl)c2)cc1	0.6	-49.1	-0.1	-2.9	.	.
COC(=O)C1=C(C)Nc2ncnn2C1c1cccc(OC)c1 (stereo not drawn)	1.0	-2.4	0.0	18.7	.	.
CCSc1nc2sccn2c(=O)c1C(=O)NCCc1ccncc1	0.5	0.0	-0.1	10.2	.	.
COCc1nnn(-c2nonc2N)c1C(=O)NNC(=O)C1CC1	-0.4	2.9	0.1	-3.7	.	.
COc1ccc(-c2noc(CN3CCN(c4ccccc4)CC3C)n2)c(OC)c1OC (stereo not drawn)	4.9*	-4.7	0.1	11.7	1.0	6.0
COc1ccc(S(=O)(=O)n2nc(C)cc2C)cc1	5.0*	0.3	0.7	-0.5	0.0	-2.7
CCOc1ccc(NC(=O)CNC(=O)c2ccccc2)cc1	-1.3	-24.7	0.4	6.7	.	.
CCCNc1nnnc2c1cnn2-c1ccccc1	0.5	-33.8	0.1	8.1	.	.
CCCS(=O)(=O)N1CCN(Cc2ccc(SC)cc2)CC1	2.3	13.2	-0.1	44.5	.	.
Cc1ccccc1C(=O)NCc1nc(-c2ccccc2)no1	6.9*	0.6	-0.1	2.1	-1.1	-11.5
CN(NS(=O)(=O)c1ccc2ccccc2c1)c1ccccc1	7.6*	-0.2	0.0	5.2	0.5	1.4
CCOC(=O)C1(Cc2ccc(Cl)cc2)CCN(CCC(C)O)CC1 (stereo not drawn)	5.0*	6.3	0.4	15.0	-0.4	-11.4
O=C(CSc1ccc(F)cc1)Nc1nc(-c2ccc(F)cc2)cs1	7.7*	12.4	0.3	2.8	-1.9	11.6
O=C(NCc1cnn(-c2ccccc2)n1)C1CC(Cc2cccc3ccccc23)=NO1 (stereo not drawn)	-0.9	-66.1	-0.1	7.4	.	.
COc1ccccc1NC(=O)NNC(=O)CN(C)S(=O)(=O)c1ccc(C)cc1	5.3*	7.8	0.2	4.2	0.2	4.1
O=C(Nc1nc(CCC(=O)N2CCN(c3ccccc3F)CC2)cs1)NC1CCCCC1	3.0	4.7	0.0	5.2	.	.
C=CCn1c(C(=O)OCC)cc2oc(C)cc21	5.7*	3.6	-0.1	-6.7	-0.1	5.9
Cc1nn(C)cc1CN1CCC(CO)(CCOc2ccccc2)CC1	10.7*	5.2	0.1	3.8	0.8	7.7
CCCN(CCC)C(=O)c1c(NC(=O)c2cccnc2)sc2c1CCCCC2	0.4	-4.9	-0.1	-3.6	.	.
O=C1NC2=Nc3ccccc3NC(c3ccccc3)=C2C(c2ccc(O)cc2)N1 (stereo not drawn)	-0.2	-8.1	-0.2	-11.2	.	.
COC(=O)c1sc(NC(=O)CSc2ncccc2-c2nc3ccccc3[nH]2)nc1C	1.8	0.5	0.0	10.2	.	.
COc1ccc(CCn2c(SCc3cc(=O)n4ccccc4n3)nc3ccccc3c2=O)cc1OC	0.2	5.9	-0.1	4.0	.	.
CCOc1ccc(/C=C/C(=O)Nc2cccc(NC(=O)/C=C/c3ccc(OCC)cc3)n2)cc1	-0.5	-30.7	0.0	15.3	.	.
Clc1ccc(C2C3=C(Nc4ncnn42)c2ccccc2CCC3)cc1 (stereo not drawn)	6.0*	-5.7	-0.2	-3.5	0.4	3.8
COC(=O)c1ccc(NC(=S)NCCO)cc1	6.3*	-3.0	0.0	12.6	0.5	3.2
O=C(Cc1c(O)c2ccccc2[nH]c1=O)NCc1ccccn1	5.6*	4.5	-0.5	16.0	0.1	5.8
